# Screening data from PubChem BioAssay.
# DT40 TDP1 CPT: DT40-hTDP1 cell growth loss with CPT; chicken DT40 Tdp1-/-;hTDP1 cells + 20 nM CPT, ATP luminescence, 48 h; Potency, µM (doses to about 46.2 µM), for inactives: at the highest dose activity change, negative = growth inhibition, actives largely listed as inhibitors; 420,000 tested, 12% active; further: potency means the concentration at half of the fitted maximal effect; nearly all actives have a fitted effect of over 55% in size
#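 Chicken DT40 Tdp1-/- cells complemented with human TDP1, 400 cells/well, exposed to compounds plus 20 nM camptothecin for at least 48 h at 37 C; viability read as ATP content by CellTiter-Glo luminescence.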
# HT1080 IDH1KD tx: HT-1080 IDH1 knockdown cell toxicity (counter line). HT-1080 IDH1 knockdown viability, ATP luminescence, 48 h. Potency, µM (top dose mostly 46.1 µM), inactives show top-dose activity, negative = toxicity, actives largely listed as cytotoxic. 360,000 tested, 2% active;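 further: potency means the concentration at half of the fitted maximal effect; 0% = DMSO wells and -100% = cell-free medium wells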
#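 HT-1080-IDH1KD cells (IDH1 knocked down), 750/well in RPMI with 5% FBS, treated with compound 48 h at 37 degrees C. Viability by CellTiter-Glo luminescence, normalised to DMSO and no-cell wells; concentration-response curves classed.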
# HT1080-NT tox: kills 2HG-producing HT-1080-NT fibrosarcoma cells | HT-1080-NT fibrosarcoma viability, CellTiter-Glo ATP luminescence, 48 h | 360,000 tested, 1.6% active | Potency, µM (highest dose often 46.1 µM), inactives show at the top dose activity, negative = less viability, most hits filed as cytotoxic;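 further: NT is the 2HG producing partner of a matched IDH1 knockdown line; potency means the concentration at half of the fitted maximal effect; 0% = DMSO-treated cells and -100% = media-only wells without cells; nearly all actives have a fitted effect of over 55% in size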
#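 Viability of the 2HG-overproducing fibrosarcoma line after 48 hours of compound exposure at 37 degrees C was determined by luminescence with CellTiter-Glo, and concentration-effect curves were then fitted and categorized.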
# DT40 TDP1 no CPT: qHTS for Inhibitors of human tyrosyl-DNA phosphodiesterase 1 (TDP1): qHTS in cells in absence of CPT. DT40 Tdp1-/- hTDP1 cells, no CPT, ATP luminescence, 48 h. Potency, µM (series often up to 46.2 µM), for inactives: at the top dose activity change, negative = growth inhibition, usual class: inhibitors. 420,000 tested, 15% active; further: potency means the concentration at half of the fitted maximal effect; nearly all actives have a fitted effect of over 55% in size
#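 Compound effects on proliferation are scored in DT40 Tdp1-/-;hTDP1 cells in the absence of CPT. ATP levels (CellTiter-Glo luminescence) are recorded after a ≥48 hr, 37 °C incubation.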
# IL-1B inflam inh: inflammasome signaling inhibition, IL-1 beta readout | THP-1 LPS/ATP IL-1B secretion, AlphaLISA, 16 h; hits give low values | activity change, % at 57.5 µM | 360,000 tested, 4.7% active; in the data active means activity change below about -50%; inconclusive means mostly about -30% to -49%
#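 Secreted IL-1B measured by AlphaLISA bead assay after 16 h compound exposure of THP-1 cells; compounds (final up to 57.5 uM) added 1 h before LPS (250 ng/mL) and ATP (1.25 mM) stimulation; lower signal means less secretion.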
# Active calls of the source: *; ? = inconclusive; · = no result shown; ! = not confirmed by another sample; [ ] = another dose, or the depositor's remark. Hits are enriched below; roughly 19% of the tested compounds scored in any of these assays. Unless noted, the call rests on the fitted dose curve; in most records, active means well fitted curve in the direction sought with a large enough effect; inconclusive means small, poorly fitted or top-dose-only effect, or another doubt; inactive means no such curve, though single readings can be large; an effect the other way counts as inactive or inconclusive. Unless noted, on the % scale 0 is the no-effect control and ±100 the full control effect.
SMILES,DT40 TDP1 CPT,HT1080 IDH1KD tx,HT1080-NT tox,DT40 TDP1 no CPT,IL-1B inflam inh
O=C(/C=C/c1c[nH]c2ccccc12)c1c(O)n(CCc2ccccc2)c(=O)[nH]c1=O,2%,15%,9%,-14%,·
CCCNC(=O)N1[C@H]2CC[C@@H]1C(C(=O)OC)=C(c1ccc(OC)c(OC)c1)C2,-3%,0%,?,-11%,26
COC(=O)c1cccc(N=Cc2c(O)n(Cc3ccc(F)cc3)c(=O)[nH]c2=O)c1,10%,20%,15%,-9%,19
O=c1[nH]c(O)c(N=Nc2ccc(SC(F)F)cc2)c(=O)[nH]1,-7%,-28%,?,21%,-27
Cn1c(O)c(/C=N/Nc2ccccc2)c(=O)n(C)c1=O,22%,7.3µM*,8.2µM*,-7%,-14
CC1=CC2OC3CC4OC(=O)C=CC=CC(=O)OCCC(C)C(O)C(=O)OCC2(CC1)C4(C)C31CO1 (stereo not drawn),0.023µM*,·,0.16µM*,0.16µM*,-103*
COc1ccc(NS(=O)(=O)c2ccc3c(c2)oc(=O)n3C)cc1Cl,13µM*!,0%,2%,16µM*,12
Oc1c(Br)c(Br)c(Br)c(Br)c1Br,?,?,26µM*,?,13
COC(=O)c1cn(C(=O)c2cccc3ccccc23)c2ccccc12,8.2µM*,13µM*,12µM*,9.2µM*,71
COc1ccc(CCn2c(NN=C3CCCCC3)nc3c2c(=O)[nH]c(=O)n3C)cc1,?,-2%,-19%,16µM*,37
Cc1nnc(NC(=O)c2cccn(Cc3ccc(Cl)cc3)c2=O)s1,2%,·,·,-17%,·
CCN1CCN(Cc2cc(Br)cc(Br)c2O)CC1,?,-2%,-7%,16µM*,-21
OCC1CCCN2CCCCC12 (stereo not drawn),6%,·,·,-6%,·
C[C@]12CC[C@H]3[C@@H](CC[C@@]45O[C@@H]4C(O)=C(C#N)C[C@]35C)[C@@H]1CC[C@@H]2O,-24%,·,·,?,·
Cc1cccc(C)c1-n1nnnc1C(c1cccc2ccccc12)N1CCC(n2c(=O)[nH]c3ccccc32)CC1 (stereo not drawn),15µM*,10%,16%,16µM*,-18
CCOc1cc(CNCCc2c[nH]c3ccccc23)cc(Cl)c1OC,8.2µM*,21µM*,18µM*,5.8µM*,-103*
Cc1ccccc1-n1nc(C)c2c1NC(=O)CSC2c1ccc(N(C)C)cc1 (stereo not drawn),?,·,·,18µM*,·
CC(C)NS(=O)(=O)c1ccc2c(c1)oc(=O)n2C,-17%,-8%,0%,?,0
c1cncc(CNC2CCCCC2)c1,20%,6%,3%,23%,32
CC[C@@H](C(=O)[C@@H](C)[C@@H](O)[C@H](C)[C@@H]1O[C@@H]([C@@H](CC)C(=O)O)CC[C@@H]1C)[C@H]1O[C@]2(C=C[C@@H](O)[C@]3(CC[C@@](C)([C@H]4CC[C@](O)(CC)[C@H](C)O4)O3)O2)[C@H](C)C[C@@H]1C,0.58µM*,2.9µM*,0.52µM*,0.52µM*,-111*
CC1CCC(NC(=O)CN2CCN(S(=O)(=O)c3ccc(Br)s3)CC2)CC1 (stereo not drawn),16µM*,-10%,-6%,16µM*,-4
c1ccc(CN2CCN(Cc3ccc4ccccc4c3)CC2)cc1,18µM*,-28%,-23%,16µM*,-18
COc1ccc(C(CC(C)=O)c2c(O)c3ccccc3oc2=O)cc1OC (stereo not drawn),2%,1%,1%,-2%,-3
COC(=O)C1=C(c2cccc(OCc3ccccc3)c2)C[C@@H]2CC[C@H]1N2C(=O)NCCc1ccc(F)cc1,?,-17%,-19%,16µM*,?
N/C(Cc1ccc(Cl)cc1)=N\OC(=O)c1cccc2ccccc12,?,?,?,29µM*,?
SMILES,DT40 TDP1 CPT,HT1080 IDH1KD tx,HT1080-NT tox,DT40 TDP1 no CPT,IL-1B inflam inh
O=C(C1CCN(S(=O)(=O)c2ccc(Br)s2)CC1)N1CCN(c2ccc(F)cc2)CC1,?,·,·,21µM*,·
Cc1ccc(/C=C2/C(=O)NC(=O)N(CC3CCCO3)C2=O)s1 (stereo not drawn),-27%,8%,3%,?,2
CC12CCC3C(CCC4CC(=O)C(C(O)C(F)(F)F)CC43C)C1CCC2O (stereo not drawn),?,-10%,-9%,?,50
Nc1c2c(nc3sc4c(c13)CCCC4)CCCCC2,?,-19%,-11%,18µM*,-18
O=C(CCCCCCCCCCC(=O)NCc1cccnc1)NCc1cccnc1,?,4.6µM*,?,?,39
COc1ccc(-c2cc3nc(NCc4ccc(N(C)C)cc4)n(C)c(=O)c3s2)cc1OC,?,-6%,0%,-25%,26
CCCCn1c(=O)c(C(=O)NCc2ccco2)c(O)c2ccccc21,?,19%,0%,?,75
COc1ccc(C2=C(C(C)=O)Sc3nnc(-c4ccc(C)cc4)n3N2C(C)=O)cc1OC,2.9µM*,·,·,4.6µM*,·
N[C@H](CO)Cc1ccccc1,17%,29µM*,-11%,1%,14
COC(=O)C(O)(c1c(C)[nH]c2ccccc12)C(F)(F)F (stereo not drawn),-8%,-1%,-4%,-14%,19
CNCc1ccccc1,2%,·,·,?,·
CCN(CC)C(=O)c1ccc(NC(=O)c2cccc(C(F)(F)F)c2)cc1,-15%,11%,2%,?,?
CSc1ccc(CN2CCN(Cc3ccccc3Cl)CC2)cc1,?,1%,0%,?,-1
